The text below walks through data of PubChem BioAssay (NCI).

Compounds without any hit were thinned out: in the full panel of roughly 83,000, 20% have a hit.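 In brief: 96-well plates, 48 h treatment, single concentration, percent growth endpoint.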 Values without a mark were called inactive. Active and inactive are the calls of the source. How the source made its calls: active means growth percent below 10; inactive means the rest.

Some test systems named below: SK-MEL-2 melanoma; EKVX NSCLC; SN12C renal; UO-31 renal; TK-10 renal; ACHN renal; A498 renal; MOLT-4 leukemia; SR leukemia; RPMI-8226 leukemia; OVCAR-8 ovarian; OVCAR-5 ovarian; OVCAR-4 ovarian; SK-OV-3 ovarian; IGROV1 ovarian; OVCAR-3 ovarian; HS 578T breast; NCI/ADR-RES ovarian; CCRF-CEM leukemia.
Common to all, as to assay: NCI-60 one-dose screen, 48 h (100 = growth as untreated, 0 = no growth, -100 = all killed)
Holding throughout (conditions): 10 µM

In the case of `N#CC1=C(N)Oc2cc(N)ccc2C1c1cccnc1` (centres undefined), the growth in the assay on SK-MEL-2 melanoma was 97.4%; in the assay on EKVX NSCLC, 96.5%; in the assay on SN12C renal, 98.5%; in the assay on UO-31 renal, 84.8%; with TK-10 renal, 119%; with ACHN renal, 96.7%. The growth was 93.5% in the assay with A498 renal; 89.6% in the assay with MOLT-4 leukemia; 70.6% with SR leukemia; 106% in the assay with RPMI-8226 leukemia; 106% in the assay with OVCAR-8 ovarian; 103% in the assay with OVCAR-5 ovarian. Further, the growth with OVCAR-4 ovarian was 80.3%; in the assay on SK-OV-3 ovarian, 93.7%; with IGROV1 ovarian, 101%; with OVCAR-3 ovarian, 96.6%; in the assay with HS 578T breast, 82.4%; in the assay on NCI/ADR-RES ovarian, 96.2%.

Regarding `COC(=O)C1(O)NC(=C(C#N)C#N)C(C#N)=C1C(=O)c1ccc(OC)c(OC)c1` (centres undefined), the growth with SK-MEL-2 melanoma is 104%; in the assay with EKVX NSCLC, 113%; with SN12C renal it was 96.7%; with UO-31 renal it was 86.7%; in the assay with TK-10 renal, 122%; in the assay on ACHN renal it was 108%. Further, the growth in the assay on A498 renal was 93.6%; with CCRF-CEM leukemia, 92.1%; in the assay on MOLT-4 leukemia, 92.1%; in the assay on SR leukemia, 89.7%; with RPMI-8226 leukemia it was 90.1%; with OVCAR-8 ovarian, 92%. Besides, the growth in the assay on OVCAR-5 ovarian is 111%; in the assay with OVCAR-4 ovarian, 118%; with SK-OV-3 ovarian, 98.6%; in the assay on IGROV1 ovarian, 101%; in the assay on OVCAR-3 ovarian, 107%; in the assay with HS 578T breast, 95.9%. In the assay with NCI/ADR-RES ovarian, the growth was 106%.

For the molecule `CCc1ccc(-c2ccc(-n3nc(C)c4c(N)nc(Cc5ccccc5)nc43)cc2)cc1`, the growth in the assay on SK-MEL-2 melanoma is 36%; with EKVX NSCLC it was 83.8%; in the assay with SN12C renal, 71.1%; in the assay with UO-31 renal it was 59.2%; in the assay on TK-10 renal, 75%; in the assay with ACHN renal it was 35.5%. Moreover, the growth in the assay with A498 renal was 73.4%; in the assay with MOLT-4 leukemia, 55.7%; in the assay with SR leukemia it was 21.2%; with RPMI-8226 leukemia, 86%; with OVCAR-8 ovarian, 32.3%; with OVCAR-5 ovarian, 73.5%. Also, the growth in the assay with OVCAR-4 ovarian is 63.9%; with SK-OV-3 ovarian it was 62.8%; in the assay on IGROV1 ovarian, 68%; in the assay on OVCAR-3 ovarian, 80%; in the assay with HS 578T breast it was 57.6%; in the assay with NCI/ADR-RES ovarian, 38.4%.

`CN(C)CCCOc1ccccc1NC1=C(Cl)C(=O)C(Nc2ccccc2OCCCN(C)C)=C(Cl)C1=O`: the growth is -63.8% (active) in the assay with SK-MEL-2 melanoma; -82% (active) in the assay with EKVX NSCLC; -86.7% (active) in the assay with SN12C renal; -99% (active) in the assay with UO-31 renal; -98.3% (active) in the assay with TK-10 renal; -98% (active) with ACHN renal. The growth in the assay with A498 renal is 65.1%; in the assay with CCRF-CEM leukemia, -16.5% (active); in the assay with MOLT-4 leukemia, -33.8% (active); with SR leukemia, -4.17% (active); with RPMI-8226 leukemia, -40.3% (active); with OVCAR-8 ovarian it was -84.3% (active). The growth with OVCAR-5 ovarian was -60.1% (active); with OVCAR-4 ovarian, -98.7% (active); in the assay with SK-OV-3 ovarian, -24.3% (active); with IGROV1 ovarian, -44.8% (active); in the assay on OVCAR-3 ovarian, -90.5% (active); in the assay with HS 578T breast, 10.8%. Besides, the growth in the assay with NCI/ADR-RES ovarian is 78.5%.

Consider `O=S(=O)(O)c1cccc(Nc2ccc3ccccc3c2)c1`, for which the growth is 93.7% in the assay on SK-MEL-2 melanoma; 105% with EKVX NSCLC; 92.5% in the assay on SN12C renal; 68.9% with UO-31 renal; 115% in the assay with TK-10 renal; 98% with ACHN renal. Besides, the growth was 96.7% with A498 renal; 95.6% with CCRF-CEM leukemia; 95.3% with MOLT-4 leukemia; 92% with SR leukemia; 95.5% in the assay on RPMI-8226 leukemia; 92.4% with OVCAR-8 ovarian. The growth is 106% with OVCAR-5 ovarian; 99% in the assay with OVCAR-4 ovarian; 87.9% with SK-OV-3 ovarian; 97.5% with OVCAR-3 ovarian; 96.6% in the assay on HS 578T breast; 97.4% in the assay on NCI/ADR-RES ovarian.

As for `COc1cc(C(=O)n2nc(-c3cc(OC)c(OC)c(OC)c3)nc2N)cc(OC)c1OC`, the growth was 91.2% with SK-MEL-2 melanoma; 90.6% in the assay on EKVX NSCLC; 109% in the assay on SN12C renal; 83.2% in the assay with UO-31 renal; 98.1% in the assay on TK-10 renal; 95.8% with ACHN renal. Further, the growth is 77.6% with A498 renal; 81.5% in the assay on MOLT-4 leukemia; 73.5% with SR leukemia; 92.4% in the assay with RPMI-8226 leukemia; 102% with OVCAR-8 ovarian; 97% in the assay on OVCAR-5 ovarian. Further, the growth is 94.5% in the assay on OVCAR-4 ovarian; 87.5% in the assay on SK-OV-3 ovarian; 105% in the assay with IGROV1 ovarian; 101% with OVCAR-3 ovarian; 103% with HS 578T breast; 99.2% in the assay with NCI/ADR-RES ovarian.

Consider `CN1CCN(CCC(=O)Nc2cccc(-n3cc(-c4ccncc4)c(-c4ccc(Cl)c(O)c4)n3)c2)CC1`, for which the growth with SK-MEL-2 melanoma is 34.5%; with EKVX NSCLC it was 74.1%; in the assay on SN12C renal it was 61.8%; in the assay on UO-31 renal it was 46.9%; in the assay with TK-10 renal, 103%; in the assay on ACHN renal it was 45.5%. Besides, the growth in the assay on A498 renal is 34.5%; in the assay with CCRF-CEM leukemia it was 24.9%; in the assay on MOLT-4 leukemia, 25.6%; with SR leukemia, 5.5% (active); with RPMI-8226 leukemia it was 19.9%; in the assay on OVCAR-8 ovarian, 54.8%. In addition, the growth in the assay with OVCAR-5 ovarian was 67.7%; with OVCAR-4 ovarian it was 56%; in the assay on SK-OV-3 ovarian, 46.2%; in the assay on OVCAR-3 ovarian, 14.4%; in the assay on HS 578T breast it was 43.1%; in the assay on NCI/ADR-RES ovarian, 29.7%.

For `Nc1nccc(OCCO)n1`, the growth with SK-MEL-2 melanoma is 99.5%; in the assay on EKVX NSCLC, 97.8%; in the assay on SN12C renal, 107%; in the assay on UO-31 renal, 91%; in the assay with TK-10 renal it was 90%; in the assay on ACHN renal, 108%. The growth was 113% with CCRF-CEM leukemia; 99.9% in the assay with MOLT-4 leukemia; 95.9% in the assay with SR leukemia; 108% in the assay on RPMI-8226 leukemia; 109% in the assay with OVCAR-8 ovarian; 101% with OVCAR-5 ovarian. The growth with OVCAR-4 ovarian is 109%; in the assay on SK-OV-3 ovarian, 102%; with IGROV1 ovarian, 107%; with OVCAR-3 ovarian, 105%; with HS 578T breast, 107%; in the assay with NCI/ADR-RES ovarian, 103%.

Regarding `CN(C)CCOc1ccccc1NC1=C(Cl)C(=O)C(Nc2ccccc2OCCN(C)C)=C(Cl)C1=O`, the growth in the assay on SK-MEL-2 melanoma was 82.9%; in the assay on EKVX NSCLC, 16%; in the assay with SN12C renal it was -69.9% (active); in the assay on UO-31 renal, 38.4%; in the assay on TK-10 renal, 85.4%; in the assay on ACHN renal, -84.1% (active). Also, the growth was 107% with A498 renal; 4.28% (active) with CCRF-CEM leukemia; -32.4% (active) with MOLT-4 leukemia; 19% in the assay on SR leukemia; 82.7% in the assay on RPMI-8226 leukemia; 26.6% in the assay with OVCAR-8 ovarian. Also, the growth in the assay on OVCAR-5 ovarian is 109%; with OVCAR-4 ovarian it was -99% (active); in the assay with SK-OV-3 ovarian, 119%; in the assay on OVCAR-3 ovarian, -96% (active); in the assay on HS 578T breast, 98.4%; in the assay with NCI/ADR-RES ovarian, 92.8%.
